# Test results: publication PMC5540273 (PLoS ONE, 2017)
# Where two headings read alike, the source gives them in different places.
# Columns and labels:
# Conditions in all cases: n = 1
# MST2 = tested on: T1, MST2
# T1 construct: gene STK3
# MST3 = tested on: T2, MST3
# T2 construct: gene STK24
# MST4 = tested on: MST4
# MTOR = tested on: MTOR
# MUSK = tested on: MUSK
# MYLK2 = tested on: MYLK2
# MYLK4 = tested on: MYLK4
# MYLK = tested on: MYLK
# MYO3A = tested on: MYO3A
# MYO3B = tested on: MYO3B
# NDR1 = tested on: T3, NDR1
# T3 construct: gene STK38
# NDR2 = tested on: NDR2
# NEK10 = tested on: NEK10
# NEK11 = tested on: NEK11
# NEK1 = tested on: NEK1
# NEK2 = tested on: NEK2
# NEK3 = tested on: NEK3
# NEK4 = tested on: NEK4
# NEK5 = tested on: NEK5
# NEK6 = tested on: NEK6
# [1] = concentration: 1 μM, replicates: in singlicate
# 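Note: KINOMEscan kinase panel screen.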
smiles,measurement,setting,value
COc1ccc(C2=C(Nc3cccc(C(=O)O)c3)C(=O)NC2=O)cc1 [SB-390765],%Inh,MST2; [1],0%
same,%Inh,MST3; [1],9%
same,%Inh,MST4; [1],16%
same,%Inh,MTOR; [1],0%
same,%Inh,MUSK; [1],9%
same,%Inh,MYLK2; [1],0%
same,%Inh,MYLK4; [1],0%
same,%Inh,MYLK; [1],14%
same,%Inh,MYO3A; [1],12%
same,%Inh,MYO3B; [1],0%
same,%Inh,NDR1; [1],2%
same,%Inh,NDR2; [1],13%
same,%Inh,NEK10; [1],2%
same,%Inh,NEK11; [1],30%
same,%Inh,NEK1; [1],0%
same,%Inh,NEK2; [1],10%
same,%Inh,NEK3; [1],31%
same,%Inh,NEK4; [1],23%
same,%Inh,NEK5; [1],0%
same,%Inh,NEK6; [1],13%
Cl.Oc1ccc(-c2nc(-c3ccccc3)[nH]c2-c2ccncc2)cc1 [SB-428218],%Inh,MST2; [1],0%
same,%Inh,MST3; [1],0%
same,%Inh,MST4; [1],0%
same,%Inh,MTOR; [1],32%
same,%Inh,MUSK; [1],0%
same,%Inh,MYLK2; [1],0%
same,%Inh,MYLK4; [1],17%
same,%Inh,MYLK; [1],22%
same,%Inh,MYO3A; [1],46%
same,%Inh,MYO3B; [1],0%
same,%Inh,NDR1; [1],12%
same,%Inh,NDR2; [1],5%
same,%Inh,NEK10; [1],9%
same,%Inh,NEK11; [1],24%
same,%Inh,NEK1; [1],0%
same,%Inh,NEK2; [1],3%
same,%Inh,NEK3; [1],15%
same,%Inh,NEK4; [1],29%
same,%Inh,NEK5; [1],6%
same,%Inh,NEK6; [1],0%
Cc1ccc(NC(=O)Nc2cccc(C(F)(F)F)c2)cc1 [GSK955403],%Inh,MST2; 1 µM,57%
same,%Inh,MST3; 1 µM,16%
same,%Inh,MST4; 1 µM,0%
same,%Inh,MTOR; 1 µM,0%
same,%Inh,MUSK; 1 µM,0%
same,%Inh,MYLK2; 1 µM,22%
same,%Inh,MYLK4; 1 µM,0%
same,%Inh,MYLK; 1 µM,32%
same,%Inh,MYO3A; 1 µM,9%
same,%Inh,MYO3B; 1 µM,0%
same,%Inh,NDR1; 1 µM,15%
same,%Inh,NDR2; 1 µM,17%
same,%Inh,NEK10; 1 µM,24%
same,%Inh,NEK11; 1 µM,0%
same,%Inh,NEK1; 1 µM,7%
same,%Inh,NEK2; 1 µM,3%
same,%Inh,NEK3; 1 µM,5%
same,%Inh,NEK4; 1 µM,0%
same,%Inh,NEK5; 1 µM,0%
same,%Inh,NEK6; 1 µM,0%
O=C(Nc1n[nH]c2cc(-c3cccc(F)c3F)ccc12)C1CC1 [SB-733894],%Inh,MST2; [1],31%
same,%Inh,MST3; [1],0%
same,%Inh,MST4; [1],8%
same,%Inh,MTOR; [1],0%
same,%Inh,MUSK; [1],0%
same,%Inh,MYLK2; [1],90.2%
same,%Inh,MYLK4; [1],0%
same,%Inh,MYLK; [1],8%
same,%Inh,MYO3A; [1],2%
same,%Inh,MYO3B; [1],0%
same,%Inh,NDR1; [1],5%
same,%Inh,NDR2; [1],0%
same,%Inh,NEK10; [1],0%
same,%Inh,NEK11; [1],0%
same,%Inh,NEK1; [1],0%
same,%Inh,NEK2; [1],5%
same,%Inh,NEK3; [1],39%
same,%Inh,NEK4; [1],3%
same,%Inh,NEK5; [1],0%
same,%Inh,NEK6; [1],0%
COc1cccc(-c2cc(-c3c[nH]nc3-c3ccccn3)ccn2)c1 [GW680338],%Inh,MST2; [1],0%
same,%Inh,MST3; [1],0%
same,%Inh,MST4; [1],30%
same,%Inh,MTOR; [1],33%
same,%Inh,MUSK; [1],0%
same,%Inh,MYLK2; [1],0%
same,%Inh,MYLK4; [1],9%
same,%Inh,MYLK; [1],0%
same,%Inh,MYO3A; [1],8%
same,%Inh,MYO3B; [1],3%
same,%Inh,NDR1; [1],16%
same,%Inh,NDR2; [1],19%
same,%Inh,NEK10; [1],4%
same,%Inh,NEK11; [1],0%
same,%Inh,NEK1; [1],0%
same,%Inh,NEK2; [1],0%
same,%Inh,NEK3; [1],5%
same,%Inh,NEK4; [1],13%
same,%Inh,NEK5; [1],14%
same,%Inh,NEK6; [1],0%
